98 molecules from PubChem BioAssay AID651820 (National Center for Advancing Translational Sciences (NCATS), 2012) can be followed below.

Each structure is given as a SMILES string. Screen size: about 340,000 compounds; about 12,000 (3.5%) were called active. Entries that show only a call come without a potency. About 18% were inconclusive and are not listed. The full list was thinned out, with actives kept by preference. Values without a mark were called inactive. Calls follow the shape of the dose curve; as a rule, active = well fitted inhibition curve with a large enough effect; inconclusive = small, poorly fitted or top-dose-only effect, or another doubt; inactive = no such curve, though single readings can be large or run the other way.
Potency is read from the fitted curve at half-maximal effect.

This assay in a line: qHTS Assay for Inhibitors of Hepatitis C Virus (HCV). The following applies: Huh7.5.1 HCVcc-Cre infection, luciferase reporter, 44 h; series mostly up to 41.8 µM. In a few lines: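 Seed cells (1,000/well) for 4 h; treat with compound and infect with HCVcc-Cre, moi about 0.5. Incubate 44 h, then detect luciferase activity.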
With `COc1cc(Nc2nc3ccc(Cl)cc3n3cnnc23)cc(OC)c1OC`, the Potency result is “inactive”.

As for `CC1CCCCC1NC(=O)NC(=O)COC(=O)C1=NN(c2ccccc2)C(=O)CC1` (stereo not drawn), the Potency result is “inactive”.

As to `O=C1COc2ccc(C(=O)COC(=O)CCOc3ccccc3)cc2N1`, the Potency result is “inactive”.

For the molecule `O=C1C(=O)N(c2ccccc2)C(c2ccccc2)C1c1ccccc1` (stereo not drawn), the Potency result is “inactive”.

`CCOC(=O)c1c(-c2ccccc2)oc2ccc(OC(=O)N(C)C)cc12`: the Potency is 10 µM (active).

`O=C(/C=C/c1ccc(OCc2c(F)cccc2Cl)cc1)N1CCOCC1`: the Potency entry is “inactive”.

For `CCOc1ccc(S(=O)(=O)NCCC(=O)NCC(C)(C)N2CCOCC2)cc1`, the Potency result was “inactive”.

Turning to `Cc1ccc(CSc2nc3[nH]ncc3c(=O)[nH]2)cc1`, the Potency entry is “inactive”.

Consider `COc1ccc(CNC(=O)C(C)n2nc(C)c3c(C)n(-c4ccccc4)nc3c2=O)c(OC)c1` (stereo not drawn), for which the Potency entry is “inactive”.

Consider `Cn1cccc1C(=O)OCC(=O)NCCc1ccccc1`, for which the Potency result was “inactive”.

For `COc1ccc(CN2CCC(n3nccc3NC(=O)CCCc3ccccc3)CC2)cc1C`, the Potency was 10 µM (active).

For `COC(C/C=C/C(=O)[C@@H](C)OCc1ccccc1)OC`, the Potency entry was “inactive”.

`Clc1ccc(N/N=C/c2cccs2)nn1`: the Potency result is “inactive”.

On to `C/C=C/c1ccc(OCCOc2ccc(C=O)cc2OC)c(OC)c1`, for which the Potency result was “inactive”.

For the molecule `COc1ccc(OC)c(-c2csc(NC(=O)COC(=O)C3CC3)n2)c1`, the Potency is 10 µM (active).

Consider `CC(C)(C)C(=O)Nc1ccc(C(=O)N/N=C/c2ccccc2OC(=O)c2ccc(Cl)cc2Cl)cc1`, for which the Potency was 10 µM (active).

Regarding `CCOC(=O)c1c(C)[nH]c2c1-c1ccccc1C(=O)C2=O`, the Potency was 2.51 µM (active).

In the case of `Nc1ccc2[nH]c(=S)sc2c1`, the Potency entry was “inactive”.

Take `COCCN(C(=S)Nc1ccccc1OC)C1CCN(C(C)C)CC1`: the Potency result was “inactive”.

For the molecule `CC(OC(=O)c1ccc(S(=O)(=O)N2CCOCC2)cc1)c1ccccc1` (stereo not drawn), the Potency entry is “inactive”.

`COC(=O)c1ccc(NCc2cc(O)ccc2O)cc1`: the Potency was 5.01 µM (active).

For the molecule `COc1ccc(CCNC(=O)COC(=O)c2cc(=O)c3ccccc3o2)cc1`, the Potency entry is “inactive”.

With `Cc1cc(NC(=O)CSCC(=O)NC(C)c2ccccc2)no1` (stereo not drawn), the Potency result was “inactive”.

For `O=C(Nc1ccc(N2CCN(C(=O)c3cccs3)CC2)cc1)c1cccnc1Cl`, the Potency entry is “inactive”.

Turning to `COc1ccc(C(C)(C)C)cc1NC(=O)CCN1C(=O)C2CCCCC2C1=O` (stereo not drawn), the Potency entry was “inactive”.

With `CCc1cc2c(N3CCN(c4nnc(CC)s4)CC3)ncnc2s1`, the Potency was 7.08 µM (active).

As for `COc1cc(OC)cc(-c2c(-c3cccs3)c3cc(-c4ccc(OC)nc4)ccc3n2C)c1`, the Potency entry was “inactive”.

As for `Cc1ccc(C)c(NC(=O)C(c2ccccc2)N2CCN(CC(=O)NC3CC3)CC2)c1` (stereo not drawn), the Potency entry is “inactive”.

Turning to `Cc1ccc(NC(=O)CCN2C(=O)c3ccccc3C2=O)cc1C`, the Potency entry was “inactive”.

`CCOC(=O)c1ccccc1NC(=O)c1c(N)n(C)c(=O)[nH]c1=O`: the Potency result was “inactive”.

`Cc1ccc(S(=O)(=O)n2oc(=O)c(C3CCCCC3)c2N)cc1`: the Potency result is “inactive”.

Consider `CCOc1cccc(/C=C/c2ccc3ccccc3n2)c1OC(C)=O`, for which the Potency was 11.2 µM (active).

As to `Cc1ccc(Nc2c(O)nc[nH]c2=O)cc1C`, the Potency result is “inactive”.

Consider `Cc1ccc(C)c(NC(=O)CN(C)C(=O)COc2ccc3ccccc3c2)c1`, for which the Potency result is “inactive”.

For the molecule `COc1ccc(S(=O)(=O)N2CCCCC2)cc1NC(=O)C1CC(=O)N(c2ccc3c(c2)OCCO3)C1` (stereo not drawn), the Potency entry is “inactive”.

In the case of `O=C(O)CSCC(=O)Nc1cccc(C(F)(F)F)c1`, the Potency result is “inactive”.

`O=C(CN1CCN(S(=O)(=O)c2ccc(Cl)s2)CC1)N1CCCCC1`: the Potency entry is “inactive”.

`Nc1ccc2c(c1)C(O)c1ccc(Cl)cc1-2` (stereo not drawn): the Potency result was “inactive”.

Regarding `COc1cc(C(=S)NCc2ccccc2)cc(Br)c1O`, the Potency entry is “inactive”.

Turning to `O=C(c1ccc(Cl)cc1)c1ccc(OCC(O)CN2CCCCC2)cc1` (stereo not drawn), the Potency is 14.1 µM (active).

With `COC(=O)c1sc2ncccc2c1OCc1ccc(Cl)cc1Cl`, the Potency entry is “inactive”.

In the case of `COc1ccc(OC)c(Nc2nc(-c3ccc(O)c(O)c3)cs2)c1`, the Potency is 10 µM (active).

As to `COc1ccc(/C=C/C(=O)c2ccc(OC)cc2O)cc1`, the activity change, negative = inhibition was 1.23% [at 8.37 µM].

Regarding `COc1ccc(N2CCN(S(=O)(=O)c3cc4c5c(c3)C(C)C(=O)N5CCC4)CC2)cc1` (stereo not drawn), the activity change, negative = inhibition is 0.733% [at 8.37 µM].

Consider `CC/C(=N\NC(=S)NC(C)C)c1ccc(OC(F)F)cc1`, for which the Potency is 10 µM (active).

Turning to `O=C(COC(=O)c1cccc(Cl)c1)NC1CCCCCCC1`, the Potency result was “inactive”.

`CN(C)c1nc(N)nc(CSc2ccccn2)n1`: the Potency entry was “inactive”.

Take `CCCc1nc2ccccc2c(C(=O)OCC(=O)c2ccc3c(c2)NC(=O)CO3)c1CC`: the Potency entry was “inactive”.

`C=C(C)CNC(=O)c1ccc(OC2CCN(C(=O)COC)CC2)cc1`: the Potency entry is “inactive”.

For the molecule `Cc1ccccc1N1CCN(C(=O)c2cccnc2)CC1`, the Potency result is “inactive”.

On to `O=C(O)CN1CCN(C(c2ccccc2)c2ccccc2)CC1`, for which the Potency result was “inactive”.

`CCOc1ccc(N2C(=O)CSC2=NC#N)cc1`: the Potency entry is “inactive”.

For `COc1ccc(-n2c(C)nc3c(cnn3-c3ccccc3)c2=O)cc1`, the Potency is 11.2 µM (active).

Regarding `COc1cccc(N2CC(NC(=O)c3ccc4ccccc4c3)CC2=O)c1` (stereo not drawn), the Potency entry was “inactive”.

Consider `Cc1ncoc1C(=O)NCCC(c1ccccc1)c1ccccc1`, for which the Potency result is “inactive”.

Regarding `CSCc1cc(N(C)C)nc(SCc2ccc(Cl)cc2Cl)n1`, the Potency was 8.91 µM (active).

Regarding `C=CC[C@H](CC(=O)NCCO)C(=O)N[C@@H](COC(=O)[C@@H](CC=C)Cc1ccc(F)cc1)Cc1c[nH]c2ccccc12`, the Potency entry is “inactive”.

As to `COc1ccc(-n2c(C)cc(C(=O)CSc3nnc(-c4cccs4)o3)c2C)cc1`, the Potency was 11.2 µM (active).

Regarding `C[C@@H]1CN([C@@H](C)CO)C(=O)c2cc(NC(=O)C3CC3)ccc2O[C@H]1CN(C)C`, the Potency entry was “inactive”.

As to `COc1ccc(-c2csc(NC(=O)c3ccc(N4C(=O)CCC4=O)cc3)n2)cc1OC`, the Potency entry is “inactive”.

Take `O=c1oc2ccc(C#CC3(O)CCCCC3)cc2cc1-n1cc(-c2ccsc2)nn1`: the Potency entry is “inactive”.

With `O=C(Nc1cccc(Cl)c1)C1CCCN(c2cnccn2)C1` (stereo not drawn), the Potency result is “inactive”.

As for `C[C@@H]1CN([C@H](C)CO)C(=O)c2cc(NC(=O)NC3CCCCC3)ccc2O[C@H]1CN(C)S(C)(=O)=O`, the Potency entry is “inactive”.

With `COc1ccc2nc(Nc3nc(-c4ccncc4)cs3)sc2c1`, the Potency entry is “inactive”.

Turning to `O=c1c2ccccc2nc2n1C(CSCc1cccc(C(F)(F)F)c1)CS2` (stereo not drawn), the Potency was 10 µM (active).

Turning to `CCCCN(C(=O)c1cccc(N2C(=O)c3ccccc3C2=O)c1)c1c(N)n(CCCC)c(=O)[nH]c1=O`, the Potency entry is “inactive”.

With `CCc1ccc(-c2nn(-c3ccccc3C)cc2C(=O)N2CCN(C3CCS(=O)(=O)C3)CC2)cc1` (stereo not drawn), the Potency entry was “inactive”.

`CN(C)/N=C/c1cn(-c2ccccc2)nc1-c1cccnc1`: the Potency entry was “inactive”.

For the molecule `CCNc1nc(-c2cc3ccccc3o2)cs1`, the Potency entry was “inactive”.

Regarding `CC(C)(C)OC(=O)NNc1c2ccccc2nc2ccccc12`, the Potency was 2.82 µM (active).

Take `COc1cc2[nH]c(=S)n(Cc3ccc(F)cc3)c(=O)c2cc1OC`: the Potency entry is “inactive”.

Turning to `COc1ccc(CCNC(=O)CSc2nc3[nH]ncc3c(=O)n2-c2cccc(C(F)(F)F)c2)cc1OC`, the Potency entry is “inactive”.

As to `CCN(CC)CCCNC(=O)c1cc2c(=O)[nH]c3ccc(C)cc3c2s1`, the Potency result is “inactive”.

Take `Cn1c(N)cc(=O)n(C)c1=S`: the Potency result was “inactive”.

With `Cc1ccc(-c2nn(-c3ccccc3)cc2C(=O)NC2CCC(O)CC2)cc1` (stereo not drawn), the Potency result is “inactive”.

As to `CCN1CCN(c2nc(Nc3cc(OC)ccc3OC)nc(Nc3cc(OC)ccc3OC)n2)CC1`, the Potency entry is “inactive”.

Take `COc1cc(OC)c(OC)cc1/C=N/Nc1ncnc2c1[nH]c1ccc(C)cc12`: the Potency result was “inactive”.

As for `O=C(NCCN1CCN(Cc2ccccc2)CC1)c1cc2c(=O)[nH]c3ccccc3c2s1`, the Potency was 12.6 µM (active).

As for `O=C(NCCc1ccc(F)cc1)c1ccc2nccnc2c1`, the Potency result was “inactive”.

Consider `CC[C@@]1(C(=O)OC)N[C@H](CN(C)C(C)=O)[C@@H]2C(=O)N(C)C(=O)[C@@H]21`, for which the Potency result was “inactive”.

Regarding `CCOc1ccc(-n2c(O)c(/C=N/Nc3nnc(C)c(=O)[nH]3)c3ccccc3c2=O)cc1`, the Potency entry was “inactive”.

Consider `O=S(=O)(NC1CCCCC1)c1ccc(F)c2ccccc12`, for which the Potency was 35.5 µM (active).

As for `c1ccc(Cc2ccc(OCCn3ccnc3)cc2)cc1`, the Potency was 12.6 µM (active).

In the case of `Cc1ccc(S(=O)(=O)N(Cc2cc3ccccc3[nH]c2=O)CC2CCCO2)cc1` (stereo not drawn), the Potency result is “inactive”.

`COC(=O)[C@]1(C)CCC[C@@]2(C)C3CC[C@]4(OC(C)=O)C[C@@]3(CCC21)CC4=NO` (stereo partly drawn): the Potency result was “inactive”.

As for `COc1ccccc1-n1cnc2cc(C(=O)NCC3CCCO3)ccc21` (stereo not drawn), the Potency result is “inactive”.

On to `O=C(N/N=C/c1cccnc1)c1cc2ccccc2cc1O`, for which the Potency entry was “inactive”.

Turning to `CSc1nsc(NC(=O)Nc2ccccc2)n1`, the Potency entry was “inactive”.

Consider `CCCC(NCC(=O)Nc1ccccc1C(=O)NC1CC1)c1ccccc1` (stereo not drawn), for which the Potency result is “inactive”.

As for `CC(=O)c1c(C)[nH]c(C(=O)N2CCN(S(=O)(=O)c3ccc(F)c(F)c3)CC2)c1C`, the Potency result was “inactive”.

For the molecule `COc1ccc(NC(=O)N2CCC3(CC2)OCCO3)c(OC)c1`, the Potency result was “inactive”.

In the case of `CCN(CC(=O)Nc1c(F)cccc1F)C(=O)CN1c2cccc3cccc(c23)S1(=O)=O`, the Potency entry was “inactive”.

Regarding `COc1ccc(CCC(=O)c2ccc(OC)cc2)cc1`, the Potency result is “inactive”.

Regarding `O=C(CC1SC(N2CCOCC2)=NC1=O)Nc1ccccc1F` (stereo not drawn), the Potency entry is “inactive”.

As for `COc1cc(C(=O)NCC(=O)NCCSc2ccc(Br)cc2)cc(OC)c1OC`, the Potency entry is “inactive”.

In the case of `CCN(CC)S(=O)(=O)c1ccc(CNC(=O)CN2C(=O)NC3(CCc4ccccc43)C2=O)cc1` (stereo not drawn), the Potency result was “inactive”.

Regarding `Cc1cc(C)nc(SCC(=O)c2ccc(Cl)cc2)n1`, the Potency was 2.82 µM (active).

`COc1cc(CN2CCC(n3nccc3NC(=O)CCCc3ccccc3)CC2)ccc1O`: the Potency result is “inactive”.
